Measured values reported in the supplement of paper PMC6555819.

Columns and labels:
Test in all cases: PBM binding z-score (relative to random genomic background probes); higher = stronger binding; sequences stand for … in GC…GCGATTGACAGCGTAGAATGAAGG
[1] = system: FXR:RXRa (NR concentration 270 nM, RXRa partner concentration 90 nM)
Summary of the method: (§1)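 Binding buffer was PBS pH 7.4 with 2% milk, 0.02% Triton X-100, 1 mM DTT, 0.2 mg/mL BSA and 0.4 mg/ml salmon testes DNA. In it, ligand-free nuclear receptor dimers were incubated 1 h on custom Agilent 4×180K protein-binding microarrays carrying double-stranded probes. Antibodies against each partner (one per run) detected binding, and z-scores were calculated against random background probes after regression normalization of scanned fluorescence.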

[2] = system: LXRa:RXRa (NR concentration 270 nM, RXRa partner concentration 90 nM)
Summary of the method: as §1

[3] = system: LXRa homodimer (NR concentration 270 nM)
Summary of the method: as §1

[4] = system: LXRb:RXRa (NR concentration 270 nM, RXRa partner concentration 90 nM)
Summary of the method: as §1

[5] = system: LXRb homodimer (NR concentration 270 nM)
Summary of the method: as §1

[6] = system: PPARa:RXRa (NR concentration 270 nM, RXRa partner concentration 90 nM)
Summary of the method: as §1

[7] = system: PPARg:RXRa (NR concentration 180 nM, RXRa partner concentration 90 nM)
Summary of the method: as §1

[8] = system: PPARg:RXRa 270nM:90nM, anti-RXR (NR concentration 270 nM, RXRa partner concentration 90 nM)
Summary of the method: as §1

[9] = system: PPARg:RXRa 30nM:10nM, anti-RXR (NR concentration 30 nM, RXRa partner concentration 10 nM)
Summary of the method: as §1

[10] = system: PPARg:RXRa 90nM:30nM, anti-RXR (NR concentration 90 nM, RXRa partner concentration 30 nM)
Summary of the method: as §1

[11] = system: PPARg:RXRa DBDmut IVT, anti-RXR (DBD mutation: RXRa K156A/R161A, NR concentration 270 nM, RXRa partner concentration 90 nM)
Summary of the method: as §1

[12] = system: PPARg:RXRa IVT, anti-PPARg (NR concentration 270 nM, RXRa partner concentration 90 nM)
Summary of the method: as §1

[13] = system: PPARg DBDmut:RXRa IVT, anti-PPARg (DBD mutation: PPARg1 K132A/R137A, NR concentration 270 nM, RXRa partner concentration 90 nM)
Summary of the method: as §1

[14] = system: PPARg DBDmut IVT, anti-PPARg (DBD mutation: PPARg1 K132A/R137A, NR concentration 270 nM)
Summary of the method: as §1

[15] = system: PPARg homodimer (NR concentration 180 nM)
Summary of the method: as §1

[16] = system: PXR:RXRa (NR concentration 270 nM, RXRa partner concentration 90 nM)
Summary of the method: as §1

[17] = system: PXR homodimer (NR concentration 270 nM)
Summary of the method: as §1

[18] = system: RARa:RXR (NR concentration 270 nM, RXRa partner concentration 90 nM)
Summary of the method: as §1

[19] = system: RARa homodimer (NR concentration 270 nM)
Summary of the method: as §1

[20] = system: RARb:RXRa (NR concentration 270 nM, RXRa partner concentration 90 nM)
Summary of the method: as §1

Sequence	PBM binding z-score [1]	PBM binding z-score [2]	PBM binding z-score [3]	PBM binding z-score [4]	PBM binding z-score [5]	PBM binding z-score [6]	PBM binding z-score [7]	PBM binding z-score [8]	PBM binding z-score [9]	PBM binding z-score [10]	PBM binding z-score [11]	PBM binding z-score [12]	PBM binding z-score [13]	PBM binding z-score [14]	PBM binding z-score [15]	PBM binding z-score [16]	PBM binding z-score [17]	PBM binding z-score [18]	PBM binding z-score [19]	PBM binding z-score [20]
AGAACGAGGGCAATGAGTTGGTAGCACGGGTGGC	0.301	0.0909	-0.759	-0.443	-0.642	1.18	0.956	0.772	-0.238	0.196	3.11	2.58	0.246	-0.0657	-0.218	0.943	1.44	0.0918	-0.865	1.96
TAGGCTAGGTCATGCGGGCCAGTATAGTGTCGGC	3.97	2.69	0.422	1.26	0.000142	3.1	2.29	2.28	0.305	1.33	2.31	2.92	0.345	0.348	1.24	1.21	-0.485	2.05	0.442	3.84
TCTGCTAGGTCAGTTGGTCAGCAAACGAGCTGCC	0.988	0.432	-0.424	0.394	0.405	1.36	0.418	1.65	1.19	1.41	2.75	2.88	0.288	0.656	0.233	0.285	-0.998	0.565	-1.22	3.25
ACAGACAGGTGAGTGCAGGTAACTCAGCTGGACG	0.0345	-0.289	-0.365	-0.549	-1.06	-0.0295	0.62	-0.199	-0.134	-0.571	0.771	1.05	0.0571	-0.297	-0.465	-0.0581	-0.0579	-0.416	-0.183	0.35
ATGGAAAGGTCGAAGGTGAGTATACCCACCCGAA	4.22	3.27	0.0491	2.82	0.401	4.71	4.84	5.14	2.3	4.32	-0.138	2.06	1.21	0.517	1.61	2.99	0.649	4.14	0.905	3.78
CAGCCTCGGTCAGGGCCAGTATAGGAGGAACGTT	-0.344	-0.223	-0.491	-0.601	-1.46	-0.701	-0.243	-1.13	-1.22	-1.45	-0.887	-0.552	-1.14	-2.31	-0.745	-0.881	-0.661	-0.746	-0.656	2.01
CGTCCAAGGTCAATGCTAGGTCAGTTAAAGCATT	6.86	5.46	3.07	4.57	0.641	5.2	3.88	4.44	1.26	3.34	3.07	3.94	0.0858	0.055	4.36	4.89	1.22	5.78	1.02	5.21
TCATATAGGTAAAGGTGAAAGACGAACGATATGA	1.12	1.17	-0.192	1.28	0.0599	3.09	4.19	4.4	4.5	4.66	3.92	4.19	2	1.64	1.19	0.767	-0.0893	1.22	0.159	1.85
TTACCAAGGTTAAGGTCGTTGATCCCTCTGTAGA	4.22	4.15	0.608	2.66	-0.123	3.38	1.85	3.34	1.44	2.99	0.95	2.15	0.246	0.342	1.05	3.04	1.3	3.04	-0.0492	3.04
CTCGAAAGGTCGTGCTCAGGTGAGGATACCAAAC	5.21	3.76	0.268	3.22	-0.12	4.86	2.79	4.04	0.853	2.43	0.783	1.73	-0.368	0.176	1.74	3.15	0.182	3.92	0.325	3.94
ATCTCTAGGTAACCAACTTCAGTGAATGCCGAAC	0.38	0.07	0.43	0.199	1.07	0.378	0.531	0.519	0.321	0.666	4.05	2.98	1.39	1.39	0.412	-0.17	0.34	0.0512	0.816	0.248
GGAACGAGGGCATTCGAATTGATAGCATGGCGAT	0.807	0.373	-0.335	0.239	-0.211	1.31	1.15	1.14	0.413	0.651	3.02	2.16	-0.249	-0.176	-0.045	0.719	0.241	0.841	-0.483	1.9
ATACCAAGGTGATGGTGAGGTCGTTGATACTAAC	0.921	0.64	0.268	1.09	-0.372	1.56	0.532	0.222	0.0287	0.21	0.223	1.12	0.793	0.597	1.2	2.71	1.55	1.47	0.462	1.17
GCTTCTAGATCAAGGTTAAGAAAGACTAAGCTAA	-0.054	0.652	-0.313	0.697	-0.427	1.58	0.749	1.77	0.224	1.13	0.942	0.862	-0.0506	0.106	0.0754	0.437	0.0298	0.885	-0.746	0.841
